Calls of active or inactive are those of the source. The calls were made as follows: active = hit-call score of the fitted dose curve at least 0.9, where 1 is the maximum; inactive = score below 0.9.

What all share (settings): mRNA level, 48 h; actives raise or lower the signal
Read-out in assay [1]: Cytochrome P450 4A22 (Homo sapiens) (UniProt Q5TCH4)
The assay is described as follows: LTEA_HepaRG_CYP4A22: Life Technologies and Expression Analysis (LTEA) Assay for Cytochrome P450 4A22 (CYP4A22) using HepaRG (AID 2283495). A digest of the protocol: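 Gene expression measured by qRT-PCR against three housekeeping genes (ACTB, GAPDH, POLR2A), with gain or loss fitted relative to 0.5% DMSO vehicle. HepaRG cultures received 48 h chemical treatment, top concentration 100 uM, half-log steps, duplicate wells.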

Read-out in assay [2]: Cytochrome P450 7A1 (Homo sapiens) (UniProt P22680)
The experiment in a line: LTEA_HepaRG_CYP7A1: Life Technologies and Expression Analysis (LTEA) Assay for Cytochrome P450 7A1 (CYP7A1) using HepaRG (AID 2283496). A digest of the protocol: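 HepaRG, 48 h exposure, 8-pt half-log series from 100 uM, 0.5% DMSO vehicle, duplicates. Readout: TaqMan qRT-PCR mRNA vs three housekeeping genes; bidirectional curve fit against DMSO baseline.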

Read-out in assay [3]: Glutathione S-Transferase (GSTA2), GSTA2 (gene 2939)
The experiment in a line: LTEA_HepaRG_GSTA2: Life Technologies and Expression Analysis (LTEA) Assay for Glutathione S-Transferase (GSTA2) using HepaRG (AID 2283497). A digest of the protocol: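 qRT-PCR readout of GSTA2 transcript, normalized to three housekeeping genes, fitted bidirectionally against 0.5% DMSO baseline. Differentiated HepaRG cells received compound for 48 h at 8 concentrations (top 100 uM, half-log steps).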

Read-out in assay [4]: Glutamate-cysteine ligase catalytic (GCLC), GCLC (gene 2729)
The assay is described as follows: LTEA_HepaRG_GCLC: Life Technologies and Expression Analysis (LTEA) Assay for Glutamate-cysteine ligase catalytic (GCLC) using HepaRG (AID 2283498). Summed up: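 HepaRG, 48 h exposure, 8-pt half-log series from 100 uM, 0.5% DMSO vehicle; TaqMan qRT-PCR for GCLC mRNA, housekeeping-normalized; bidirectional curve fit vs DMSO baseline.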

Read-out in assay [5]: Glutamate-cysteine ligase regulatory (GCLM), GCLM (gene 2730)
The assay is described as follows: LTEA_HepaRG_GCLM: Life Technologies and Expression Analysis (LTEA) Assay for Glutamate-cysteine ligase regulatory (GCLM) using HepaRG (AID 2283500). Summed up: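 Endpoint is GCLM transcript level by qRT-PCR, normalized to three housekeeping genes, after 48 h chemical exposure of human HepaRG cells (0.5% DMSO vehicle, top 100 uM, half-log dilutions). Fitting was bidirectional relative to DMSO.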

Read-out in assay [6]: Glutathione S-transferase M3 (GSTM3), GSTM3 (gene 2947)
The assay is described as follows: LTEA_HepaRG_GSTM3: Life Technologies and Expression Analysis (LTEA) Assay for Glutathione S-transferase M3 (GSTM3) using HepaRG (AID 2283501). A digest of the protocol: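 GSTM3 transcript levels came from Fluidigm TaqMan qRT-PCR normalized to three housekeeping genes, fitted in both directions against DMSO. HepaRG cultures received chemicals for 48 h in serum-free induction medium (0.5% DMSO), 8 half-log concentrations up to 100 uM, duplicate.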

Read-out in assay [7]: Heat shock 70 kDa protein 1 (HSPA1A), gene 3303
The experiment in a line: LTEA_HepaRG_HSPA1A: Life Technologies and Expression Analysis (LTEA) Assay for Heat shock 70 kDa protein 1 (HSPA1A) using HepaRG (AID 2283502). Summed up: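 Cells were plated and cultured for 48 h, then switched to serum-free induction medium. Chemicals were added at eight half-log concentrations up to 100 uM for 48 h. RNA was then isolated and HSPA1A measured by qRT-PCR with bidirectional curve fitting against DMSO.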

Read-out in assay [8]: Hypoxia-inducible factor 1-alpha (Homo sapiens) (UniProt Q16665)
The experiment in a line: LTEA_HepaRG_HIF1A: Life Technologies and Expression Analysis (LTEA) Assay for Hypoxia-inducible factor 1 (HIF1A) Trancription factor using HepaRG (AID 2283503). Summed up: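 HIF1A transcript level read by qRT-PCR (ACTB, GAPDH, POLR2A normalization) after 48 h chemical exposure of HepaRG cultures. Eight half-log concentrations, top 100 uM, 0.5% DMSO vehicle, duplicates; bidirectional curve fit against DMSO baseline.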

Read-out in assay [9]: 3-Hydroxy-3-Methylglutaryl-CoA Synthase 2 (HMGCS2), HMGCS2 (gene 3158)
The experiment in a line: LTEA_HepaRG_HMGCS2: Life Technologies and Expression Analysis (LTEA) Assay for 3-Hydroxy-3-Methylglutaryl-CoA Synthase 2 (HMGCS2) using HepaRG (AID 2283504). A digest of the protocol: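 Readout is HMGCS2 transcript by qRT-PCR, housekeeping-normalised (ACTB/GAPDH/POLR2A) and fitted bidirectionally against 0.5% DMSO. Differentiated HepaRG cells received chemicals 48 h, duplicate wells, eight half-log concentrations topping at 100 uM.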

Read-out in another assay: HGF (gene 3082)
The experiment in a line: LTEA_HepaRG_HGF: Life Technologies and Expression Analysis (LTEA) Assay for Hepatocyte Growth Facto (HGF) using HepaRG (AID 2283505). Summed up:
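HGF transcript was quantified by TaqMan qRT-PCR against three housekeeping genes after 48 h treatment of HepaRG cells. Exposure ran in duplicate over eight half-log steps topping at 100 uM in 0.5% DMSO vehicle.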

Read-out in assay [10]: Insulin Like Growth Factor 1 (IGF1), IGF1 (gene 3479)
The experiment in a line: LTEA_HepaRG_IGF1: Life Technologies and Expression Analysis (LTEA) Assay for Insulin Like Growth Factor 1 (IGF1) using HepaRG (AID 2283506). Summed up:
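Cells are thawed, plated and cultured 48 h, then exposed in duplicate to chemical (highest 100 uM, half-log steps, 0.5% DMSO) for another 48 h. Total RNA is analysed by Fluidigm qRT-PCR for IGF1 expression relative to vehicle.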

Read-out in assay [11]: Intercellular Adhesion Molecule 1 (ICAM1), ICAM1 (gene 3383)
The experiment in a line: LTEA_HepaRG_ICAM1: Life Technologies and Expression Analysis (LTEA) Assay for Intercellular Adhesion Molecule 1 (ICAM1) using HepaRG (AID 2283507). Summed up: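 ICAM1 transcript levels measured by qRT-PCR, normalized to three housekeeping genes (ACTB, GAPDH, POLR2A), after 48 h chemical exposure of HepaRG cells. Duplicate eight-point half-log series from 100 uM in 0.5% DMSO; gain or loss fitted against vehicle.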

Read-out in assay [12]: Insulin-like growth factor-binding protein 1 (IGFBP1), IGFBP1 (gene 3484)
The assay is described as follows: LTEA_HepaRG_IGFBP1: Life Technologies and Expression Analysis (LTEA) Assay for Insulin-like growth factor-binding protein 1 (IGFBP1) using HepaRG (AID 2283508). A digest of the protocol: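 Read-out is qRT-PCR transcript level normalized to three housekeeping genes, fitted in both directions against 0.5% DMSO. Differentiated HepaRG cells received eight half-log concentrations (top 100 uM) in duplicate for 48 h in serum-free induction medium.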

Read-out in assay [13]: Interleukin 6 (IL6), IL6 (gene 3569)
The assay is described as follows: LTEA_HepaRG_IL6: Life Technologies and Expression Analysis (LTEA) Assay for Interleukin 6 (IL6) using HepaRG (AID 2283509). A digest of the protocol: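 qRT-PCR read-out of IL6 transcript, normalized to three housekeeping genes, after 48 h chemical exposure of HepaRG cells; 8-point half-log series, top 100 uM, 0.5% DMSO vehicle. Bidirectional curve fitting against DMSO baseline.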

Read-out in assay [14]: Interleukin 6 Receptor (IL6R), IL6R (gene 3570)
The experiment in a line: LTEA_HepaRG_IL6R: Life Technologies and Expression Analysis (LTEA) Assay for Interleukin 6 Receptor (IL6R) using HepaRG (AID 2283510).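 As to AC50: differentiated human HepaRG liver cells in serum-free induction medium.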 Summed up: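 Cells were thawed, plated and cultured 48 h, then medium was changed to serum-free induction medium. Chemicals were added in duplicate (100 uM top, half-log steps, 0.5% DMSO) for 48 h. Lysates were analyzed by qRT-PCR for IL6R expression.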

Read-out in assay [15]: Potassium channel subfamily K member 1 (KCNK1), KCNK1 (gene 3775)
The assay is described as follows: LTEA_HepaRG_KCNK1: Life Technologies and Expression Analysis (LTEA) Assay for Potassium channel subfamily K member 1 (KCNK1) using HepaRG (AID 2283511). Summed up: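 HepaRG, 48 h exposure, 8-pt half-log series top 100 uM, 0.5% DMSO vehicle, duplicates. Readout: KCNK1 transcript by qRT-PCR (Fluidigm array), housekeeping-normalized; bidirectional curve fit relative to DMSO baseline.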

Read-out in assay [16]: Keratin 19 (KRT19), KRT19 (gene 3880)
The experiment in a line: LTEA_HepaRG_KRT19: Life Technologies and Expression Analysis (LTEA) Assay for Keratin 19 (KRT19) using HepaRG (AID 2283512). Summed up: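 KRT19 transcript measured by TaqMan qRT-PCR, referenced to three housekeeping genes, after HepaRG cells received test chemicals for 48 h. Eight half-log concentrations, top 100 uM, 0.5% DMSO vehicle; increases and decreases both fitted.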

Read-out in assay [17]: JUN Transcription Factor, JUN (gene 3725)
The experiment in a line: LTEA_HepaRG_JUN: Life Technologies and Expression Analysis (LTEA) Assay for JUN Transcription Factor using HepaRG (AID 2283513). A digest of the protocol:
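Read-out is JUN transcript level by TaqMan qRT-PCR, normalized to ACTB, GAPDH and POLR2A, after 48 h chemical treatment of HepaRG cells. Concentration-response spanned eight half-log points up to 100 uM in 0.5% DMSO.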

Read-out in assay [18]: Lipase C (LIPC), LIPC (gene 3990)
The assay is described as follows: LTEA_HepaRG_LIPC: Life Technologies and Expression Analysis (LTEA) Assay for Lipase C (LIPC) using HepaRG (AID 2283514). Summed up: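 HepaRG, 48 h exposure, 8-pt half-log series from 100 uM in 0.5% DMSO, duplicates. Readout: LIPC mRNA by Fluidigm qRT-PCR, housekeeping-normalized (ACTB/GAPDH/POLR2A). Gain or loss fitted bidirectionally against DMSO baseline.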

Read-out in assay [19]: growth arrest and DNA damage 45 (GADD45G), GADD45G (gene 10912)
The experiment in a line: LTEA_HepaRG_GADD45G: Life Technologies and Expression Analysis (LTEA) Assay for growth arrest and DNA damage 45 (GADD45G) using HepaRG (AID 2283499). Summed up:
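GADD45G transcript level by qRT-PCR (housekeeping-normalized: ACTB, GAPDH, POLR2A) after 48 h chemical treatment of a single HepaRG lot in serum-free induction medium; eight-point half-log series up to 100 uM in 0.5% DMSO, duplicates, up- or down-regulation scored.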

Chain of Hypoxia-inducible factor 1-alpha (Homo sapiens) (Q16665 whole entry, looked up): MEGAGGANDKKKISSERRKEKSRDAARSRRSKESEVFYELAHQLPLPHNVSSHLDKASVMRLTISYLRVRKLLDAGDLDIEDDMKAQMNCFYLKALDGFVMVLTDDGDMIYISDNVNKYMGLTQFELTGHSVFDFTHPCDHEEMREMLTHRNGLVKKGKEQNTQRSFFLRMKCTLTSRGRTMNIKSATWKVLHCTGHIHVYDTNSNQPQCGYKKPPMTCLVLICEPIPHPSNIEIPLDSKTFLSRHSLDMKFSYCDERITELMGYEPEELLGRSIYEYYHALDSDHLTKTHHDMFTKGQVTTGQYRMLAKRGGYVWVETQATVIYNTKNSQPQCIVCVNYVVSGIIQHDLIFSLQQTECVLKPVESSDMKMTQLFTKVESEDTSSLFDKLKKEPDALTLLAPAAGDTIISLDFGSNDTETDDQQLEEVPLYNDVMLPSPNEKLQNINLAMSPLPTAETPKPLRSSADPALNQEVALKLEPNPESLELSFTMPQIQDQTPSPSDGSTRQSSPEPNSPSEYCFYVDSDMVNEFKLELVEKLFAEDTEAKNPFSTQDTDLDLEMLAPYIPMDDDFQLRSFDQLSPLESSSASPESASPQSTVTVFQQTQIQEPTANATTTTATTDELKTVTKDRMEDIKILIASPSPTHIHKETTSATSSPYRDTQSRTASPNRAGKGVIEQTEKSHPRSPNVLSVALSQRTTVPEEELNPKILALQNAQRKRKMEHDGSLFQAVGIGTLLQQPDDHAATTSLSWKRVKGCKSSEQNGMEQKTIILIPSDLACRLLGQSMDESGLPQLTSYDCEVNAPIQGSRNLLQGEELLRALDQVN

With `CC(C)CCCCCCOC(=O)CCCCC(=O)OCCCCCCC(C)C`, the call in assay [1], in assay [2], in assay [3], in assay [4], in [5] and in assay [6] was inactive. The compound was classed as inactive (in assay [7]; in assay [8]; in [9]; with HGF (gene 3082); in assay [10]; in [11]). Also, the compound was called inactive in [12], in assay [13], in [14], in assay [15], in assay [16] and in assay [17]. Moreover, in [18], the call was inactive.

Take `CCN(CC)CCNc1ccc(CNC=O)c2sc3ccc(OC)cc3c(=O)c12`: the AC50 (as a rule, the concentration giving half of the maximal activity seen) was 25.7 µM (active) in assay [1]; 21.7 µM (active) in assay [2]; 81.8 µM (active) in [3]; 50 µM (active) in assay [4]; 50 µM (active) in assay [19]; 9.92 µM (active) in assay [7]. Further, the AC50 was 75.5 µM (active) in assay [8]; 74.3 µM (active) in assay [9]; 85.6 µM (active) in assay [10]; 62.6 µM (active) in assay [11]; 94.1 µM (active) in [12]; 22 µM (active) in assay [14]. Further, in assay [15], the AC50 is 75.2 µM (active). Moreover, the compound was called inactive (in [5]; in [6]; with HGF (gene 3082); in assay [18]).

On to `O=C(O)c1ccccc1C(c1ccc(O)cc1)c1ccc(O)cc1`, for which the result in assay [1], in assay [2], in [3], in assay [4], in [19] and in [5] was inactive. Also, the call (in assay [6]; in assay [7]; in assay [8]; in assay [9]; with HGF (gene 3082); in [10]) was inactive. Further, the outcome in assay [11], in [12], in assay [13], in [14], in [15] and in assay [16] was inactive. For the same compound, in assay [18], the outcome was inactive.

The values above are taken from PubChem BioAssay (EPA / NIEHS).
